Results published in PubChem BioAssay (NCI).
The panel holds about 83,000 compounds, 20% with a hit somewhere; the sample as a whole holds those more often.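 Values shown are percent growth following 48 h exposure of cells in 96-well plates to a single concentration of compound; below 10 was considered active.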 Activity calls are given as the source filed them.

System: ACHN renal
Test: NCI-60 one-dose screen, 48 h (100 = growth as untreated, 0 = no growth, -100 = all killed)
Details: 10 µM unless noted
Procedure: Growth inhibition of the ACHN human tumor cell line is measured as a screen for anti-cancer activity. Cells are grown in 96 well plates and exposed to the test compound for 48 hours. Compounds are tested at a single concentration, which is 10^-5 M for most compounds. The reported endpoint is percent growth (GI% or GIPRCNT), where numbers from 0 - 100% represent growth inhibition, and numbers from -100% - 0 represent cell death. For example, a value of 40 represents 60% growth inhibition. A value of 0 means no net growth occurred over the course of the experiment. A value of -40 indicates 40% of cells at the beginning of the experiment died by the end of the experiment. A value of -100 means all cells are dead at the end of the experiment.
NCI-60 Human Tumor Cell Lines Screen was performed using the standard one-dose NCI protocol, which is described in more detail at https://dtp.cancer.gov/discovery_development/nci-60/default.htm.
Compounds with GIPRCNT values below 10 were considered active. Activity score was based on GIPRCNT using the following formula: […]
Score is 0 for GIPRCNT values of 100 or above, 50 for GIPRCNT values of 0, and 100 for GIPRCNT values of -100.

SMILES	growth
Cc1ccc([N+](=O)[O-])c(C)n1	91.5% (inactive)
C=C(OC(C)=O)c1ccccc1	115% (inactive)
CS(=O)(=O)c1ccc(/C=C\C(=O)O)cc1	108% (inactive)
O=C(NCc1ccco1)Nc1cccc2c(NC(=O)NCc3ccco3)cccc12	106% [100 µM] (inactive)
CSc1cnc2ccccc2n1	107% (inactive)
CCCCCCCCNC(=O)C(C)C	108% (inactive)
CC1CN(CCO)CC(C)O1 (stereo not given)	107% (inactive)
CCOC(=O)/C(O)=C(\C=N\C(=S)Nc1ccc(Cl)c(Cl)c1)C(=O)OCC	96.3% (inactive)
CC(c1ccccc1)N1C(=O)CSC1=S (stereo not given)	50.7% (inactive)
O=C1NC(=O)C(c2ccccc2)O1 (stereo not given)	99.2% (inactive)
Cc1cccnc1NC1OC(=O)c2ccccc21 (stereo not given)	103% (inactive)
CCOC(=N)CC(=O)Nc1cccc(C)c1Cl	105% (inactive)
C=CCNC(=S)N/C=C(/C(=O)c1ccccc1)c1ccccc1	97.7% (inactive)
Cc1cc(C)cc(OCC(=O)O)c1	98.6% (inactive)
CCCCN(C(=O)CC)c1ccccc1	103% (inactive)
CCOC(=O)/C(C#N)=C\c1c[nH]c2ccccc12	85.1% (inactive)
Cc1ccc(NCN2C(=O)c3ccccc3C2=O)c(C)n1	117% (inactive)
CC(=O)NC(CCC(=O)c1ccccc1)C(=O)O (stereo not given)	108% (inactive)
COc1c(CNC(=O)CCl)cc2[nH]c(C)cc2c1CNC(=O)CCl	37.3% (inactive)
NC(=O)OCCO	113% (inactive)

SMILES	growth
CSCC[C@@H]1C(=O)N(C)[C@H](C(C)(C)C)N1C(=O)c1ccccc1	110% (inactive)
NC(=O)NCCO	107% (inactive)
O=S(Cc1ccccc1)/C(=C/NC(=S)Nc1cc(Cl)ccc1Cl)c1ccccc1 (stereo not given)	99.9% (inactive)
OCc1cccnc1	102% (inactive)
C=CC(=O)OC1CCC(C(C)(C)CC)CC1 (stereo not given)	110% (inactive)
CC(C)(C)NCCC(O)c1cc(C(F)(F)F)nc2c(C(F)(F)F)cccc12 (stereo not given)	67.2% (inactive)
Cc1ccccc1NC(=O)Oc1ccc(Cl)cc1C(=O)c1ccccc1	88.1% (inactive)
CCCCCCCCCCC(=O)CCCCCCCCCC	96.7% (inactive)
CN(C)Cc1ccccn1	102% (inactive)
CN(C)c1ccc2c(N(C)C)cc(N(C)C)nc2c1	76.5% (inactive)
CCOc1ccccc1NC(=O)CCl	108% (inactive)
Cc1ccc(Cc2ccc(C)cc2)cc1	99.9% (inactive)
Nc1nc(N)nc(N2CCCCC2)n1	110% (inactive)
CN1CCN(C(=S)S)CC1	105% (inactive)
CN(C(=S)S(=O)(=O)C12CC3CC(CC(C3)C1)C2)c1ccccc1	93.9% (inactive)
CC(C)NC(=O)OCc1c(COC(=O)NC(C)C)c(-c2ccc(Cl)cc2)n2c1CCC2	11.1% (inactive)
Cc1ccc(/C=N/NC(N)=S)s1	103% (inactive)
O=C(CCl)Oc1ccc([N+](=O)[O-])cc1	109% (inactive)
Cc1ccc2nc(-c3ccc(N=Cc4ccccc4O)cc3)sc2c1	90.6% (inactive)
Nc1ccc(F)c(Cl)c1F	106% (inactive)
